# Experimental data as given in PMC12136788.
# Residue numbers refer to the chain shown, from its start. Over roughly 5,800 sequences, “enrichment r” has its median near 0.68; the highest 2% begin near 11. Shown is part of a subset that was picked to be rich in the highest values.
# T1: UNK ZnF1-6 (called full-length) (human, UniProt Q9C0B0 30-357)
# T1 sequence: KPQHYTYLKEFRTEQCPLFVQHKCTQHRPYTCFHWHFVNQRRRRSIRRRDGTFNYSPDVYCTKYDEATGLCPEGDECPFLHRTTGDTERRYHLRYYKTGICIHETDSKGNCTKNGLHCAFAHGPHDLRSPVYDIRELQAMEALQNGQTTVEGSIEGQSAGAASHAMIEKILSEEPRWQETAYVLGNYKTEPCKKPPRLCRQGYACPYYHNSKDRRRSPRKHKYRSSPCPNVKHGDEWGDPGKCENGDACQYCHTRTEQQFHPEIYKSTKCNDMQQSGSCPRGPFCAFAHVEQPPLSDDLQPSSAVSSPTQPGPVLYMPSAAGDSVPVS
# B1: chr4:150908776:150908877:-|CDS|ENSG00000198589|msi1|FALSE|bound_elsewhere (ssRNA)
# RNA: GGGAGUUCUACAGUCCGACGAUCGUUGAUUUGUACUUAGAUUCUCUUUGUGGCAUACUAUUUAACUGUUUUUAAUUAAUUCUUAGGGUACAUUUAAAUUCAAAGCAGAAAGCGACCUUUUCCUUGCUGAGCAUCACAAACUUUCAACAGAGGAUUGAGCAUCA
# B2: chr2:150470103:150470218:-|CDS|ENSG00000115963|unk|total|mutant (ssRNA)
# RNA: GGGAGUUCUACAGUCCGACGAUCAUGGCCAAACAGAUUGGAGCAGCUACUUAUAUCGAAUGCUCAGCUUUACAGUCGGAAAACCGCGUCAGAGACAUUUUUCACGUUGCCACCUUGGCAUGUGUAAAUAAGACAAAUAAAAACCAACAGAGGAUUGAGCAUCA
# B3: chr3:120396629:120396730:-|3pUTR|ENSG00000163430|msi1|FALSE|unique (ssRNA)
# RNA: GGGAGUUCUACAGUCCGACGAUCGCCUUCAUUUCUAGGAGUGCUUUAAGAGAAACUGUAAAUGGUGCUCUGGGGCUGGAGGCUAGUAAGGAAACUGCAUCACGAUUGAAAGAGGAACAGACCCAAAUCUGAACCUCUUUUGAGCAACAGAGGAUUGAGCAUCA
# B4: chr14:100883672:100883793:-|CDS|ENSG00000254656|unk|FALSE|unique (ssRNA)
# RNA: GGGAGUUCUACAGUCCGACGAUCUCUAUUCCGGGUCCCUCAGCCGGAUUCCCUAGACAGUCUGAUUGUGCUCAUCCUGCAAAUAGAAGAGAAGCUGGCAGAGAGAAGAGCUAUGCUCAGGCUGCCCCCCGAGGCCCGCCCCCGCAACAGAGGAUUGAGCAUCA
# B5: ENSG00000103657:stop:overlap|stop_codon|ENSG00000103657|stop_codon|NA|stop_codon (ssRNA)
# RNA: GGGAGUUCUACAGUCCGACGAUCAGUUUUCUGUUGCUUUGACCAAAGAUGGUCAUGUGUAUACCUUUGGUCAAGGUGGUGAGUAGUCACUAUGACCUCCUUUCAGUAUAGAUAAUUUUCCACUUCUCUUUCAUGUGCUUUAUUCAACAGAGGAUUGAGCAUCA
# B6: chr8:23842440:23842541:-|3pUTR|ENSG00000159167|msi1|FALSE|unique (ssRNA)
# RNA: GGGAGUUCUACAGUCCGACGAUCCCAAUGCGACAAGUAGUUCAUGAGUAUUCCUAGCAAAUUUCUCUCUUUCUUCAGUUCAGUAGAUUUCCUUUUUUCUUUUCUUUUUUUUUUUUUUUUUUUUUGGCUGUGACCUCUUCAAACCAACAGAGGAUUGAGCAUCA
# B7: chr8:23842440:23842541:-|3pUTR|ENSG00000159167|msi1|total|mutant (ssRNA)
# RNA: B6 RNA with U37C, A38C, U54C, A55C, U83C, A84C
# B8: chr19:582815:582998:+|CDS_3pUTR|ENSG00000172270|msi1_unk|total|mutant (ssRNA)
# RNA: GGGAGUUCUACAGUCCGACGAUCUCAUACACUUCCUUCUUUUUUAAAAAAGUUGGGUUUUCUCCAUUCAGGAUUCUGUUCCUCCGGUUUUUUUCCUUCUGAAGUGUUUCACGAGAGCCCGGGAGCUGCUGCCCUGCGGCCCCGCAACAGAGGAUUGAGCAUCA
# B9: ENSG00000165868:stop:overlap|stop_codon|ENSG00000165868|stop_codon|NA|stop_codon (ssRNA)
# RNA: GGGAGUUCUACAGUCCGACGAUCAGCAGCCGGCCAAGCAGUUCAUGAGACAAGCUGCCUACCAGGCGGACCCUAUGGAUCUUUAGGAGUAGAUUAUGAGUUCGAAAAACUUCUGUAUAAAAUAUUUGGAGAGGAUUUUAUUGACAACAGAGGAUUGAGCAUCA
# B10: ENSG00000124766:be:win_601|CDS|ENSG00000124766|bound_else_gene|NA|bound_elsewhere_windowed (ssRNA)
# RNA: GGGAGUUCUACAGUCCGACGAUCUCCAAAGUGGCGGGCGGCGCGGGCGGUGGGGUUAGCAAACCGCACGCCAAGCUCAUCCUGGCAGGCGGCGGCGGCGGCGGGAAAGCAGCGGCUGCCGCCGCCGCCUCCUUCGCCGCCGAACAACAGAGGAUUGAGCAUCA
# B11: chr7:6403584:6403671:+|3pUTR|ENSG00000136238|msi1_unk|FALSE|overlapping (ssRNA)
# RNA: GGGAGUUCUACAGUCCGACGAUCUUUUCUAGUAACUAGGUGUAAAAAUCAUGUGUUGCAGCUUUAUAGUUUUUAAAAUAUUUUAGAUAAUUCUUAAACUAUGAACCUUCUUAACAUCACUGUCUUGCCAGAUUACCGACACUGCAACAGAGGAUUGAGCAUCA
# B12: chr12:76028505:76028606:-|3pUTR|ENSG00000139289|msi1|FALSE|unique (ssRNA)
# RNA: GGGAGUUCUACAGUCCGACGAUCAAGUCUUGGUCAGUAUUUUUCCAGCAUUUAAAUUGAAACGGUCAGUAUUAGACCACUGCUAGGUUAUGUAGUCAAGAAAUAAAAAUAGAAUUACAUGCUACAGAUGUCUUUAUUCUCCUUCAACAGAGGAUUGAGCAUCA
# B13: chr2:48379045:48379146:+|3pUTR|ENSG00000170802|unk|FALSE|unique (ssRNA)
# RNA: GGGAGUUCUACAGUCCGACGAUCCCUUAUCCUCUUUUCUGAUGUAGCAUAAAAAUUGUCCCGGUUUGAGUUAUAACUGCCAGUAGAUGACCAGUCACAAGUGAACCACUUCUCAGUUGCCAAUCUUUGCUCAUAUUAAAAACACAACAGAGGAUUGAGCAUCA
# B14: ENSG00000136451:be:win_2551|3pUTR|ENSG00000136451|bound_else_gene|NA|bound_elsewhere_windowed (ssRNA)
# RNA: GGGAGUUCUACAGUCCGACGAUCUCACUAGAGUUUAUGUCUUAUAUUAAAUUGUAUACAGUUUUUAUUCUAACCACUAACUAGGUAGUGUAUGCCCCUUCAGAACAUGCAGAGUGUAUCUUUUUUUAAAUUUCUCCUUCCGUUCAACAGAGGAUUGAGCAUCA
# B15: chr3:160434497:160434598:+|3pUTR|ENSG00000113810|msi1|FALSE|bound_elsewhere (ssRNA)
# RNA: GGGAGUUCUACAGUCCGACGAUCUUUAUGAUAGGUUUAUCCGGGUACUAAAUGCAUUUCAACUUGAUAGUUUCAACUUAUGAUAGGUUUACCAGGAUGUAGUCCCACUGUUGAGGAGCAUCUAUUUAGGGGUUAAUUACUUUACAACAGAGGAUUGAGCAUCA
# B16: ENSG00000136451:be:win_2501|3pUTR|ENSG00000136451|bound_else_gene|NA|bound_elsewhere_windowed (ssRNA)
# RNA: GGGAGUUCUACAGUCCGACGAUCUCCCAAUCAGAGCCUGUUGAUAUUACAACAGGGACAGAUGUGUUAGUUGCUCACUAGAGUUUAUGUCUUAUAUUAAAUUGUAUACAGUUUUUAUUCUAACCACUAACUAGGUAGUGUAUGCAACAGAGGAUUGAGCAUCA
# Molecular target: T1, UNK ZnF1-6 (called full-length)
# Assay: nsRBNS (natural sequence RNA bind-n-seq); RBNS binding buffer (assumed for nsRBNS): 25 mM Tris pH 7.5, 150 mM KCl, 3 mM MgCl2, 0.01% Triton X-100, 500 ug/ml BSA, 20 U/ml SUPERase-In, 4 C; UNK is unkempt and MSI1 is Musashi-1; names of the RNAs are library labels; protein concentration not given here; high values mean tight binding
row,Binder,binding signal
1,B1,3.69 enrichment R
2,B2,0.384 enrichment R
3,B3,0.489 enrichment R
4,B4,0.977 enrichment R
5,B5,0.846 enrichment R
6,B6,28.9 enrichment R
7,B7,3.66 enrichment R
8,B8,0.504 enrichment R
9,B9,0.728 enrichment R
10,B10,0.449 enrichment R
11,B11,3.16 enrichment R
12,B12,0.83 enrichment R
13,B13,0.685 enrichment R
14,B14,11.6 enrichment R
15,B15,2.3 enrichment R
16,B16,12.3 enrichment R
